Measurements from the supplement of paper PMC10105736.
A number with no mark means an inactive call.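 The calls were made as follows: active = MAPPIT score above the 99th percentile of random reference set scores in the same batch; inactive = at or below it.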

How the values were obtained:
Assay in all cases: MAPPIT interaction score (arbitrary units); higher = stronger binary interaction signal, active = hit call of the paper
[1] = target: CG12470; settings: MAPPIT configuration: N-N
[2] = target: Eb1; settings: MAPPIT configuration: N-N; pair source set: screen_1
[3] = target: SmydA-3; settings: MAPPIT configuration: N-N; pair source set: screen_2
[4] = target: Sply; settings: MAPPIT configuration: N-N; pair source set: Finley_Y2H
[5] = target: ben; settings: MAPPIT configuration: N-N; pair source set: screen_2
[6] = target: hb; settings: MAPPIT configuration: N-N; pair source set: screen_1
[7] = target: promL; settings: MAPPIT configuration: N-N; pair source set: screen_2
[8] = target: pzg; settings: MAPPIT configuration: N-N; pair source set: Curagen_high_conf
[9] = target: spin; settings: MAPPIT configuration: N-N; pair source set: screen_1
[10] = target: CG12567; settings: pair source set: RRS
[11] = target: CG14664; settings: pair source set: RRS
[12] = target: DIP1; settings: MAPPIT configuration: N-N; pair source set: screen_2
[13] = target: GstZ2; settings: pair source set: RRS
[14] = target: CG11961; settings: MAPPIT configuration: N-N; pair source set: Lit-BS-16
[15] = target: CG12607; settings: MAPPIT configuration: N-N; pair source set: Lit-BS-16
[16] = target: noc; settings: MAPPIT configuration: N-N; pair source set: Curagen_high_conf
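Also: HEK293T cells with Epo stimulation, STAT-responsive firefly luciferase reporter, fold induction versus unstimulated cells divided by the larger fold induction of two negative controls lacking either bait or prey.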

B1: sinah (protein)
chain: MSVRNSRPQLSWPERVSPQRTIDTPTASGEMLTRRQSAPALVVPPEETTHVVVVKRQSPDAAAAGELVPSRRKDSVAVQSGIVATGPLDTTRSGARDDFLMALLECPVCFGYIMPPIMQCPRGHLICSTCRSKLTICPVCRVFMTNIRSLAMEKVASKLIFPCKHSHFGCRARLSYAEKTKHEEDCECRPYFCPYPDDKCSWQGPLRDVYQHLMSSHENVITMEGNDIIFLATNVNLEGALDWTMVQSCHGRHFLLSLEKINLGEDCQQYFTACRMIGSMKDAAEFVYNISLEAYNRTLRWQSKPRSIRENFSSFTNADFLVLNKHTVELFSEDGNLALNVVIRKVEERTN
[1]; pair source set: Curagen_low_conf
  MAPPIT interaction score: 2.95 (active)
[2]
  MAPPIT interaction score: -0.0985
[3]
  MAPPIT interaction score: 0.15
[4]
  MAPPIT interaction score: 1.41
[5]
  MAPPIT interaction score: 1.2
[6]
  MAPPIT interaction score: -0.281
[7]
  MAPPIT interaction score: 0.506
[8]
  MAPPIT interaction score: -1
[9]
  MAPPIT interaction score: 0.564

B2: SNRPG (protein)
chain: MSKAHPPEVKKYMDKRMMLKLNGGRAVTGILRGFDPFMNVVLDDTVEECKDNTKNNIGMVVIRGNSIVMVEALDRV
[1]; pair source set: Finley_Y2H
  MAPPIT interaction score: 2.32

B3: Adar (protein)
chain: MKFDSRVMLNSANNNSPQHPVSAPSDINMNGYNRKLPQKRGYEMPKYSDPKKKMCKERIPQPKNTVAMLNELRHGLIYKLESQTGPVHAPLFTISVEVDGQKYLGQGRSKKVARIEAAATALRSFIQFKDGAVLSPLKPAGNLDFTSDEHLENGIENLSSSKMFEIIQTMLTEKLSNPTSLEQPTFCMSQNVSKSAITVDGQKKVPDKGPVMLLYELFNDVNFECINIDGAQNNCRFKMTVTINEKKFDGTGPSKKTAKNAAAKAALASLCNISYSPMVVPQKNVPLPIDDKSSSMELPQIHADTIGRLVLEKFMEVIKGQEAYSRRKVLAGIVMTENMNFCEAKVISVSTGTKCVSGEHMSVNGAVLNDSHAEIVSRRCLLKYLYAQLDLQCNQATAYQSIFVRNTDGQYPYKLKSGVHFHLYINTAPCGDARIFSPHENDTGVDKHPNRKARGQLRTKIESGEGTIPVKSSDGIQTWDGVLQGQRLLTMSCSDKIARWNIVGIQGSLLSSIIEPVYLHSIVLGSLLHPEHMYRAVCGRIEKSIQGLPPPYHLNKPRLALVTSAEPRNQAKAPNFGINWTIGDTELEVVNSLTGRTIGGQVSRITKQAFFVKYGFLMANLPGILVRKVTTDYGQTKANVKDYQIAKLELFSAFKREDLGSWLKKPIEQDEFGLAE
[10]; MAPPIT configuration: N-C
  MAPPIT interaction score: 0.742
[10]; MAPPIT configuration: N-N
  MAPPIT interaction score: 1.87
[11]; MAPPIT configuration: N-C
  MAPPIT interaction score: -0.248
[11]; MAPPIT configuration: N-N
  MAPPIT interaction score: 0.297
[12]
  MAPPIT interaction score: -0.0973
[13]; MAPPIT configuration: N-C
  MAPPIT interaction score: 0.124
[13]; MAPPIT configuration: N-N
  MAPPIT interaction score: -0.194

B4: Sod3 (protein)
chain: MMQYLVVSLALCATICSAAQTRNMPIQAIAYLIGPVQSDNTQVKGNVTFTQNDCGQNVHVRVQLEGLKEGKHGFHIHEKGDLTNGCISMGAHYNPDKVDHGGPDHEVRHVGDLGNLEANSTGIIDVTYTDQVITLTGKLGIIGRGVVVHELEDDLGLGNHTDSKKTGNAGGRIACGVIGIK
[14]
  MAPPIT interaction score: -0.0996
[15]
  MAPPIT interaction score: 0.262
[16]
  MAPPIT interaction score: 0.249
